A selection: hits, their analogues and other compounds. The true share with any hit is near 2.5%.
ASK1 inh: inhibitors of human ASK1 kinase | AID 1159602 | AlphaScreen MKK6 phosphorylation by ASK1, luminescence | hit rate 0.99% among 22,000 | inhibition, % at 7.44 µM | Q99683; in the data active = inhibition above about 35%;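 also: 0% = median of compound wells and 100% = no enzyme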
ULK1 inh: human ULK1 kinase inhibition, primary screen; AlphaScreen Atg13 phosphorylation by ULK1, luminescence; inhibition, % at 5.96 µM; AID 1259251; O75385; hit rate 1.9% among 30,000; in the data active = inhibition above about 43%;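 also: 0% = median of compound wells and 100% = no enzyme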
Active calls of the source: *; ! = not active in a repeat.

How did COc1cc(Nc2nc(Nc3cccnc3)nc3nc[nH]c23)cc(OC)c1OC do in these assays?
ASK1 inh: -3; ULK1 inh: 23

How did O=C(Nc1ccc(N2CCOCC2)cc1)c1csc(Nc2ncccn2)n1 do in these assays?
ASK1 inh: -19; ULK1 inh: 53*

How did O=C(Nc1cnn(-c2cccc(CNc3ccc(N4CCOCC4)cc3)c2)c1)Nc1ccccc1Cl do in these assays?
ASK1 inh: 25; ULK1 inh: 49*

Results for O=C(Nc1ccc2[nH]ncc2c1)C1CCCN(C(=O)c2cccnc2)C1 (stereo not given) ?
ASK1 inh: 12; ULK1 inh: 24

How did COc1ccc(CCNc2nc(Nc3cc(OC)c(OC)c(OC)c3)nc3nc[nH]c23)cc1 do in these assays?
ASK1 inh: 14; ULK1 inh: 69*

What do the screens show for `CCCNC(=O)c1ccc(Cl)cc1Cl`?
ULK1 inh: 6

What do the screens show for `CCCNc1nc(N2CCc3ccccc3C2)nc2nc[nH]c12`?
ASK1 inh: 7; ULK1 inh: 10

Results for Cc1ncn(-c2ccc(Nc3nccc(-c4cccc(N5CCOCC5)c4)n3)cc2)n1 ?
ASK1 inh: 12; ULK1 inh: -1

Results for Cn1ncc2cc(Nc3ncc4ccc(-c5cn[nH]c5)cc4n3)ccc21 ?
ASK1 inh: 27; ULK1 inh: 75*

How did Cc1ccc(OCC(=O)Nc2ccc3c(c2)N(CC(C)C)C(=O)C(C)(C)CO3)cc1 do in these assays?
ULK1 inh: 0

What do the screens show for `Cc1cncc2cccc(NC3CCCN(C(=O)C(O)c4ccc(Cl)cc4)C3)c12` (stereo not given)?
ASK1 inh: -8; ULK1 inh: 13

How did COc1ccc2c(c1)CC(c1nc3cc(-c4ccnc(N)n4)ccc3o1)CO2 (stereo not given) do in these assays?
ASK1 inh: 11; ULK1 inh: -3

What do the screens show for `Cc1ncn(-c2ccc(Nc3ncc4cccc(-c5ccn[nH]5)c4n3)cc2)n1`?
ASK1 inh: 16; ULK1 inh: 24

What do the screens show for `CC(C)NC(=O)c1cccc(NC(=O)Nc2ccc(-c3ncnc4[nH]ccc34)cc2)c1`?
ASK1 inh: 15; ULK1 inh: 47*

How did c1ccc(-c2ccc3cnc(Nc4ccc(-n5cnc(N6CCOCC6)n5)cc4)nc3c2)cc1 do in these assays?
ASK1 inh: -11; ULK1 inh: 13

How did c1ccc(-c2ccnc(Nc3ccc(-c4ncn[nH]4)cc3)n2)cc1 do in these assays?
ASK1 inh: -16; ULK1 inh: -10

How did CC(C)N(CCNc1ccnc(Nc2nccc3ccccc23)n1)C(C)C do in these assays?
ASK1 inh: -2; ULK1 inh: -7

What do the screens show for `CC(=O)Nc1ccc(Nc2cc(C)nc(N3CCc4ccccc4C3)n2)cc1`?
ASK1 inh: 8; ULK1 inh: -9

How did COc1ccc(-c2cc(C(=O)NCCOc3ccccc3)ccn2)cc1 do in these assays?
ASK1 inh: -7; ULK1 inh: -16

Results for COc1cc(Nc2nc(Nc3ccc4c(c3)OCO4)c3[nH]cnc3n2)cc(OC)c1OC ?
ASK1 inh: 6; ULK1 inh: 52*

How did CN(c1ncccc1CNc1nc(Nc2ccc3c(c2)CC(=O)N3)ncc1C(F)(F)F)S(C)(=O)=O do in these assays?
ASK1 inh: 26; ULK1 inh: 78*

How did O=C(Cc1cn(-c2ccc(Nc3ccc(-n4ccnc4)cc3)nn2)c2ccccc12)Nc1ccc2c(c1)OCO2 do in these assays?
ASK1 inh: 14; ULK1 inh: 14

What do the screens show for `CCCNc1nc(Nc2ccccc2)nc2nc[nH]c12`?
ASK1 inh: -3; ULK1 inh: 32

What do the screens show for `FC(F)(F)c1ccc(Cn2cnc3c(NC4CCN(Cc5ccccc5)CC4)nc(NC4CCN(Cc5ccccc5)CC4)nc32)cc1`?
ASK1 inh: 21; ULK1 inh: 2

What do the screens show for `c1ccc(-c2nc3ncnc(NCc4cccnc4)c3[nH]2)cc1`?
ASK1 inh: -14; ULK1 inh: 23

What do the screens show for `CC(=O)Nc1ccc(Nc2nc(Nc3cnccn3)nc3c2ncn3C(C)C)cc1`?
ASK1 inh: 8; ULK1 inh: 61*

What do the screens show for `c1ccc2[nH]c(CNc3nc(Nc4ccc(-n5ccnc5)cc4)nc4c3ncn4-c3ccsc3)nc2c1`?
ASK1 inh: 1; ULK1 inh: 37

Results for FC(F)(F)c1cnc(Nc2ccccn2)cc1Nc1ccccn1 ?
ASK1 inh: 17; ULK1 inh: 50*

What do the screens show for `CC(C)n1cnc2c(Nc3ccc4c(c3)OCO4)nc(NC3CCC(O)CC3)nc21` (stereo not given)?
ASK1 inh: 10; ULK1 inh: 35

What do the screens show for `CN1CCN(c2ccc(-c3nc(NCCc4ccc(O)cc4)c4ncn(-c5ccsc5)c4n3)cc2)CC1`?
ASK1 inh: -6; ULK1 inh: -24

Results for O=C(NNc1ccc(Br)cc1)C(F)(F)F ?
ULK1 inh: -8

What do the screens show for `CC(C)n1cnc2c(Nc3ccccc3)nc(NC3CCC(O)CC3)nc21` (stereo not given)?
ASK1 inh: 2; ULK1 inh: 56*

What do the screens show for `Cn1nccc1Nc1ccc(-n2cc(CC(=O)Nc3ccc(N4CCOCC4)cc3)c3ccccc32)nn1`?
ASK1 inh: -7; ULK1 inh: 49*

Compound activity (PubChem BioAssay)
